Measurements as given in PubChem BioAssay AID1347165 (National Center for Advancing Translational Sciences (NCATS), 2019).
Hit rate of the full screen: of about 220,000 compounds, about 5,700 (2.6%) were called active. Entries that show only a call come without a potency. About 18% were inconclusive and are not listed. This is one part of a sample in which actives are shown more often than they occur. Values without a mark were called inactive. The call rests on the fitted dose curve; in most records, active means well fitted inhibition curve with a large enough effect; inconclusive means small, poorly fitted or top-dose-only effect; inactive means no such curve, though single readings can be large or run the other way.
Further: nearly all actives have a fitted effect of over 70% in size.
Potency means the concentration at half of the fitted maximal effect.

What follows are compounds tested against Lysine-specific demethylase 5B (Homo sapiens) (UniProt Q9UGL1) (assay: Primary screen for KDM5B Histone Demethylases FDH-coupled qHTS). Conditions: FDH-coupled NADH fluorescence (FDH is formaldehyde dehydrogenase); series mostly up to 57.7 µM.
Lysine-specific demethylase 5B (Homo sapiens), sequence (Q9UGL1 whole entry, looked up): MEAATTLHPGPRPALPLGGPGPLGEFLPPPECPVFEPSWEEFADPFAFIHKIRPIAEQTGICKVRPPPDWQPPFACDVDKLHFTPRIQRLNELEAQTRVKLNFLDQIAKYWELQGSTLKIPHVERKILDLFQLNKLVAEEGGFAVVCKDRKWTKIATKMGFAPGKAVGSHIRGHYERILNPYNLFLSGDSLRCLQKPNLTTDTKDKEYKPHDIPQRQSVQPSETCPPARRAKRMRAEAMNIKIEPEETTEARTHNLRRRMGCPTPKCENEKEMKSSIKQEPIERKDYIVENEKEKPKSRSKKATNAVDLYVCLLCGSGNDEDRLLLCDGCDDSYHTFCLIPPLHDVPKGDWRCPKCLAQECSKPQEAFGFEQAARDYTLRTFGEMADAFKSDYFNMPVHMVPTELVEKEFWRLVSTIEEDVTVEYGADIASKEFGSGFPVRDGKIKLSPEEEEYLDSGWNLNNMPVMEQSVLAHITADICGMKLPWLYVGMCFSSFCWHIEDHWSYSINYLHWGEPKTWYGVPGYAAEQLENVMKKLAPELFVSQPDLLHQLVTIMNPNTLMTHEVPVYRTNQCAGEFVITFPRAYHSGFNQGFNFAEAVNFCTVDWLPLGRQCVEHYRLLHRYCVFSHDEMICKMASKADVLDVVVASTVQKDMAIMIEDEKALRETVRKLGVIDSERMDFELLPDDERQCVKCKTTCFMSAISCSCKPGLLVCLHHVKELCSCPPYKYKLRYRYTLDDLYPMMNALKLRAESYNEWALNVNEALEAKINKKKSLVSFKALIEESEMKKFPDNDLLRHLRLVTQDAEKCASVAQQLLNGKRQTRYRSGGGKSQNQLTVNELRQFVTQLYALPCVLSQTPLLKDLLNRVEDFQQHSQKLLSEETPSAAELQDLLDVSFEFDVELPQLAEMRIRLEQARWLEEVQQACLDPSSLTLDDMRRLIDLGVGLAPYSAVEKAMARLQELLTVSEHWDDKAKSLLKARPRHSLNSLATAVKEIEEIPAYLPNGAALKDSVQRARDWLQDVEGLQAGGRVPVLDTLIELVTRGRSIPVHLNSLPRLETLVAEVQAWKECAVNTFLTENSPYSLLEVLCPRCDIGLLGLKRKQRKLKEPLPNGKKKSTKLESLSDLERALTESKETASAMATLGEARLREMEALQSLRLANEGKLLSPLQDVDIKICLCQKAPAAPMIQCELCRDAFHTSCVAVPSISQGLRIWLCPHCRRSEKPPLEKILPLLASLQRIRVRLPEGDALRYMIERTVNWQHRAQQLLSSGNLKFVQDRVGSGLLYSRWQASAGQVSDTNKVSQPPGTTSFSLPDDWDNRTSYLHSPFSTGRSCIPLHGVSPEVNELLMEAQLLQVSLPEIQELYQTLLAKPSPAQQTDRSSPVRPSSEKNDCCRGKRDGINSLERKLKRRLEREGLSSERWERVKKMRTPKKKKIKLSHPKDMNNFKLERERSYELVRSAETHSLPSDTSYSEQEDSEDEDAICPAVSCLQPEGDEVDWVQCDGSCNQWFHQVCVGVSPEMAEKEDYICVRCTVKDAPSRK
Text: Assay Submitter (PI): Qin Yan, Ph.D. (Yale University) and Xiaodong Cheng, Ph.D. (MD Anderson) This project was funded as part of the NCI NEXT Program and Chemical Biology Consortium (CBC) The histone demethylases, KDM5A and KDM5B catalyze the demethylation of lysine 4 on histone H3 (H3K4me3/2). They are overexpressed in a variety of cancers and have been implicated in cancer cell growth, metastasis, drug resistance, and tumor growth. KDM5A is amplified and overexpressed in breast and gastric cancer; and is translocated in leukemia. While KDM5B is highly expressed in human mammary tumors and breast cancer cell lines, but not in normal adult breast tissue. Moreover, knockdown of KDM5B leads to upregulation of tumor suppressor genes, including BRCA1. The goal of this project is to employ qHTS to identify selective small molecule inhibitors of KDM5A/B demethylase activity to better understand the role of KDM5 in cancer and to develop novel therapies. We employed an FDH-coupled assay previously reported by Sakurai et al. to monitor in vitro KDM5 demethylase activity. Compounds showing dose response inhibition are re-acquired, validated, and tested for non-specific interference with the formaldehyde dehydrogenase (FDH) counterscreen. True inhibitors are validated using an AlphaLisa secondary screen, which employs an H3K4(me2-1)-specific antibody to monitor demethylation of a biotin-tagged H3K4(me3) peptide substrate. Inhibitors are profiled against KDM4A and KDM6A AlphaLisa counterscreens to determine level of demethylase specificity; and against the TruHits counterscreen to eliminate non-specific inhibitory activity on the AlphaLISA detection method. Selective inhibitors identified from the primary and secondary screening are tested in cells using immunofluorescence to monitor global H3K4 tri-methylation as a measure of KDM5A/B inhibition. Early Translation Branch (ETB) National Center for Advancing Translational Sciences (NCATS), Rockville, MD National Institute of Health (NIH), Bethesda, Maryland [1] Sakurai, M et al. A miniaturized screen for inhibitors of Jumonji histone demethylases. Mol Biosyst. 2010 Feb;6(2):357-64. doi: 10.1039/b912993f. Epub 2009 Oct 8.
Materials: 1536-well Black, solid bottom, medium binding assay plate is purchased from Greiner Bio-one. The enzymes (KDM5B) and substrate (H3K4me3/2) are provided by the principal investigators. The buffer for this assay is composed of 50mM HEPES at pH 7.5 with 0.01% Tween-20. FDH coupled Demethylase qHTS protocol: Three microliter enzyme mix (buffer + 200nM KDM5BDeltaAP final concentration) is dispensed into the assay plate using the BioRAPTR Flying Reagent Dispenser (FRD; […]). Compound (at various final concentration) and control solution is pin transferred to the assay plate using the Kalypsys 1536-pin tool apparatus. The assay plate is incubated for 10 min at room temperature followed by addition of 1uL substrate mix (buffer + 100uM ascorbic acid, 50uM ferrous ammonium sulfate, 12.5uM H3K4Me3, 25uM a-ketoglutarate, 0.25 mM NAD+, 0.25 U/mL formaldehyde dehydrogenase using the FRD yielding a total reaction volume of 4 uL. Initial fluorescence (Read1) is detected using the PerkinElmer ViewLux plate reader equipped with 340 nm excitation and 450 nm emission filters. The final fluorescence (Read2) signal is obtained after 30 min of room temperature incubation. Delta RFU is calculated (Read2 - Read1) and is used to generated dose response curves.
For Cc1ccc(-c2csc3c2NC(=O)CC3c2ccc(C)cc2)cc1 (stereo unspecified), the Potency was “inactive”.
For CCOc1ccc(-c2cc3c(=O)n(CCNC(=O)c4ccc(OC)cc4C)ccn3n2)cc1, the Potency was 28.2 µM (active).
N#Cc1ccc(O[C@@H]2COCC[C@H]2NC(=O)CCCn2cccn2)cc1 was tested, and the Potency was “inactive”.
In the case of CC(Sc1nc(CN2CCOCC2)nc2ccccc12)C(=O)NC1CCCCCC1 (stereo unspecified), the Potency was “inactive”.
In the case of CN(C)C[C@@H]1CN(S(C)(=O)=O)C[C@H]1NC(=O)c1cccc(F)c1, the Potency was “inactive”.
With CC(=O)N1CCN(C(=O)CCC(=O)N2CCC(c3noc4cc(F)ccc34)CC2)CC1 the Potency was “inactive”.
In the case of CC1(C)CC(NC(=O)Nc2ccc(OC(F)(F)F)cc2)CC(C)(C)N1, the Potency was “inactive”.
CC(C)CCNC(=O)NC(=O)CSc1nnc(-c2ccccc2)c(-c2ccccc2)n1 was tested, and the Potency was “inactive”.
With CSc1ccc(CCNc2nc(-c3ccccc3F)no2)cc1 the Potency was “inactive”.
For CNC(=O)[C@@H]1CN(Cc2cccc(OC)c2)C[C@H]1CO, the Potency was “inactive”.
With O=C(Nc1ccc2oc(=O)ccc2c1)c1cccc2ccccc12 the Potency was “inactive”.
For O=S(=O)(c1cccs1)N1CCn2cccc2C1c1ccccc1F (stereo unspecified), the Potency was “inactive”.
For C/C(=N/NC(=S)NCc1ccccc1)c1cccc(C(F)(F)F)c1, the Potency was “inactive”.
For Cc1ccc(C)c(C(NC(=O)c2ccccc2C)c2cccnc2)c1 (stereo unspecified), the Potency was “inactive”.
With O=C1CO[C@H](c2ccc(NS(=O)(=O)c3cccc(F)c3)cc2)[C@@H](CO)N1Cc1ccncc1 the Potency was “inactive”.
c1csc(CNCC2CCNCC2)c1 was tested, and the Potency was “inactive”.
With COc1ccccc1C(=O)N1CCN(c2cc(C(F)(F)F)ncn2)CC1 the Potency was “inactive”.
With COCc1nc2nccc(-c3ccccc3)n2n1 the Potency was 31.6 µM (active).
In the case of Cc1ccc(NC(=O)Nc2ccc3nc(N4CCOCC4)cc(C)c3c2)cc1, the Potency was “inactive”.
CN1CCC2(C1)CN(CC1CCOCC1)c1ccc(C(=O)NCCCn3ccnc3)cc12 (stereo unspecified) was tested, and the Potency was 39.8 µM (active).
In the case of COCCNC(=O)[C@@H]1C[C@@H](O)CN1C1CCN(C(=O)CCc2ccccc2)CC1, the Potency was “inactive”.
With CC/C(=N\NC(=O)c1ccc(C(C)(C)C)cc1)c1ccccc1 the Potency was “inactive”.
In the case of Cc1ccc(-n2nnnc2CNC(=O)c2ccccc2C)cc1C, the Potency was “inactive”.
In the case of COc1ccc(CNC(=O)c2ccc3c(c2)nc2n3CCOC2)c(OC)c1, the Potency was “inactive”.
In the case of COC(=O)CNC(=O)c1nc(-c2ccc([S+](C)(=O)[O-])cc2)c2ccccn12, the Potency was “inactive”.
With CCNC(=O)NC(=O)CN1CCCC(c2nc3ccccc3o2)C1 (stereo unspecified) the Potency was “inactive”.
For COc1nc2nc(CC3CC3)n(C)c2cc1-c1cccc(NC(C)=O)c1, the Potency was 35.5 µM (active).
For Cc1noc(C)c1CC(=O)N1CCC(c2n[nH]c(=O)n2Cc2ccc(F)cc2)CC1, the Potency was “inactive”.
For CCCCn1cnc2c1c(=O)n(CC(=O)Nc1ccccc1C)c(=O)n2CCCC, the Potency was “inactive”.
For CC(C)(C)OC(=O)N1CCN(C(=O)c2cc(-c3ccncc3)nc3ccccc23)CC1, the Potency was “inactive”.
CC1CCC2(CC1)NC(=O)N(CC(=O)NCc1ccco1)C2=O (stereo unspecified) was tested, and the Potency was “inactive”.
For CC(C)Cc1nc2cccnc2n1C1CCN(S(=O)(=O)c2ccc(Cl)s2)CC1, the Potency was “inactive”.
Cc1nccnc1N1CCC(c2nnc(CN3CCCC3)n2C)CC1 was tested, and the Potency was “inactive”.
With CCOc1ccc(CC(=O)N2CCC(C3CCN(C(=O)NC)CC3)C2)cc1 (stereo unspecified) the Potency was “inactive”.
For O=C(O)c1ccc2oc(-c3cccc(Cl)c3)nc2c1, the Potency was “inactive”.
COC1CN(c2cccc(F)c2)C12CCN(C1CCOCC1)CC2 (stereo unspecified) was tested, and the Potency was “inactive”.
In the case of Cc1cc(=O)oc2c(C)c(OC(=O)CN3C(=O)NC4(CCCC4)C3=O)ccc12, the Potency was “inactive”.
In the case of O=C(c1ccccc1)c1ccc(C2CC2)cc1, the Potency was “inactive”.
In the case of COc1ccc2c(CC(=O)N3CCc4cc(OC)c(OC)cc4C3)coc2c1, the Potency was “inactive”.
For Cc1nc2scc(CC(=O)NC(C)C)n2c(=O)c1-c1cc(C)n(-c2cccc(Cl)c2)n1, the Potency was 28.2 µM (active).
COc1ccc(OC)c(NC(=O)COc2c(C)cc(C)cc2C)c1 was tested, and the Potency was “inactive”.
In the case of O=C(C1NCCc2[nH]cnc21)N1CCc2nnc(-c3ccccc3)n2CC1 (stereo unspecified), the Potency was “inactive”.
With O=C(Nc1ccccc1F)c1ccc2c(c1)n(Cc1ccccc1)c(=O)c1ccnn12 the Potency was 31.6 µM (active).
With O=C(CCNc1cnc2cnccn12)NC1CCN(Cc2ccccc2)CC1 the Potency was 22.4 µM (active).
With CC(=O)Nc1cccc(C(=O)N2CCC3(CC2)NC(=O)N(c2cccc(Cl)c2)N3)c1 the Potency was “inactive”.
For Cc1ccc(C(=O)NC2CCN(C(=O)Nc3ccc(F)cc3)CC2)cc1, the Potency was “inactive”.
In the case of O=[S+]([O-])(Nc1cccnc1)c1ccc2c(c1)OCCN(Cc1cscn1)C2, the Potency was 35.5 µM (active).
In the case of NC(=O)c1ccc(NC(=O)C2(Cc3nc4ccccc4s3)CCCCC2)cc1, the Potency was “inactive”.
In the case of COCCNC(=O)C1CCN(S(=O)(=O)c2ccc3c(ccn3C)c2)CC1, the Potency was “inactive”.
For Cn1c(=O)[nH]c(=O)c2c1nc(N1CCN(Cc3ccccc3Cl)CC1)n2Cc1ccc(F)cc1, the Potency was “inactive”.
Cc1nn(CC(=O)O)c(=O)c2nc(C(C)C)sc12 was tested, and the Potency was “inactive”.
